Assay results from PubChem BioAssay (NCATS).
Inconclusive results are not listed. Active and inactive are the calls of the source. Unless noted, the call rests on the fitted dose curve; in most records, active means well fitted curve in the direction sought with a large enough effect; inconclusive means small, poorly fitted or top-dose-only effect, or another doubt; inactive means no such curve, though single readings can be large; an effect the other way counts as inactive or inconclusive.

Experiments:
[1] = S16 Schwann cell viability assay (CellTiter-Glo assay) (AID 624031); further: nearly all actives have a fitted effect of over 70% in size; further: potency means the concentration at half of the fitted maximal effect
How it was run: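 Rat S16 Schwann cells without reporter constructs received compound or DMSO for 24 h at 37 °C under 5% CO2. Cellular ATP was then quantified by CellTiter-Glo luminescence, with vehicle wells defined as 0% activity and cell-free wells as reference.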

[2] = NCATS anti-infectives library activity on the primary C. elegans qHTS viability assay (AID 1745855; calls by dose curve; further: potency means the concentration at half of the fitted maximal effect); conditions: C. elegans worm area imaging, day 7
How it was run: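 Viability is taken from GFP fluorescence of PE254-GFP-FLuc C. elegans imaged by laser cytometry over 7 days. Ten L1 worms per well grow at 21 °C on TOP10 E. coli capsules with titrated compound; levamisole marks toxicity.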

[3] = system: 7G8; assay: qHTS profiling for inhibitors of Plasmodium falciparum proliferation (AID 504749); further: nearly all actives have a fitted effect of over 60% in size; further: potency means the concentration at half of the fitted maximal effect; conditions: P. falciparum in erythrocytes, SYBR Green DNA, 72 h; series mostly up to 12.8 µM
How it was run: (§1)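 Readout was DNA-dye fluorescence from lysed cultures, ex 485/em 535 nm. Parasitized red cells had grown 72 h with compound; data scaled between 0.29 uM artemisinin and DMSO wells and corrected using vehicle-only plates.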

[4] = system: CP215; assay: as above; conditions: P. falciparum in erythrocytes, SYBR Green DNA, 72 h; series mostly up to 28.7 µM
How it was run: as §1

[5] = system: CP266; assay: as above; conditions: P. falciparum in erythrocytes, SYBR Green DNA, 72 h; series mostly up to 28.7 µM
How it was run: as §1

[6] = system: GB4; assay: as above; conditions: P. falciparum in erythrocytes, SYBR Green DNA, 72 h; series mostly up to 12.8 µM
How it was run: as §1

[7] = system: P93_24; assay: as above; conditions: P. falciparum in erythrocytes, SYBR Green DNA, 72 h; series mostly up to 12.8 µM
How it was run: as §1

[8] = qHTS for differential inhibitors of proliferation of Plasmodium falciparum line 7G8 (AID 1815);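 further: parasite growth measured after three days of incubation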
[9] = qHTS Assay for Modulators of Human Peripheral Myelin Protein 22 (PMP22) Expression/Activity (AID 1967; active means well fitted curve in the direction sought with a large enough effect in the signal ratio; the % refers to the signal ratio)
How it was run: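 Mouse MSC80 Schwann cells carrying Pmp22 promoter–green click beetle luciferase plus EF-alpha–red luciferase control, dosed 24 h at 37 °C. Dual-filter luminescence, overlap-corrected; %Activity from green/red ratio normalised to untreated cells, concentration-response curves fitted.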

[10] = NCATS anti-infectives library activity on HEK293 viability as a counter-qHTS vs the C. elegans viability qHTS (AID 1745854);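 further: HEK293 cells exposed to compounds for 24 hr before the viability read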
How it was run: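 Cytotoxicity in human HEK293 cells is measured by ATP-dependent CellTiter-Glo luminescence following a 24 hr incubation with titrated library compounds at 37C. Top final concentration is 41.7 uM.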

[11] = target: Luciferin 4-monooxygenase (Photinus pyralis) (UniProt P08659); assay: Biochemical firefly luciferase enzyme assay for NPC (AID 624030);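 further: purified P. pyralis luciferase at 10 nM with luciferin and ATP substrate; nearly all actives have a fitted effect of over 70% in size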
Sequence of Luciferin 4-monooxygenase (Photinus pyralis) (P08659 whole entry, looked up): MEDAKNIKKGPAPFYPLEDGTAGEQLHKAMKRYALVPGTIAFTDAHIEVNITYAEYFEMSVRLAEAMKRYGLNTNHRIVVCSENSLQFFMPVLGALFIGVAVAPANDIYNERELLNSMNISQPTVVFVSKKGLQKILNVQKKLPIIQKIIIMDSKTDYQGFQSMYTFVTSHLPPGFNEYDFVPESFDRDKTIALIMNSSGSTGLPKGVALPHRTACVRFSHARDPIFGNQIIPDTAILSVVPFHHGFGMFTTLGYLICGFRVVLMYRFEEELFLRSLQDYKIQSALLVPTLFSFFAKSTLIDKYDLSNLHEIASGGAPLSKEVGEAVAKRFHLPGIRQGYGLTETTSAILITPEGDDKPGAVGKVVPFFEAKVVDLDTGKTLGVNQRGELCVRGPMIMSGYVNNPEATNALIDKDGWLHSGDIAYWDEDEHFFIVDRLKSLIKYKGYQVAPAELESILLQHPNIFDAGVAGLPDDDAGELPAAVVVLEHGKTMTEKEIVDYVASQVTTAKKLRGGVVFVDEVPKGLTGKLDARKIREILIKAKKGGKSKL
How it was run: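 Purified P. pyralis luciferase at 10 nM in 50 mM Tris Acetate (final), luminescence read within 5 minutes of enzyme addition to compounds. Activity normalised to PTC124 versus DMSO; concentration-response curves classed by r2, magnitude and activity.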

[12] = S16 Schwann cell PMP22 intronic element beta-lactamase assay (AID 624044; calls by dose curve; further: nearly all actives have a fitted effect of over 15% in size)
How it was run: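 Rat S16 Schwann cells with beta-Lac driven by a PMP22 intronic element, compound-treated 24 h at 37 °C. LiveBLAzer FRET B/G read: 460 nm normalized to potassium clavulanate vs DMSO; 535 nm FRET as viability; concentration-effect curves classified.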

[13] = system: CP262; assay: qHTS profiling for inhibitors of Plasmodium falciparum proliferation (AID 504749); further: nearly all actives have a fitted effect of over 60% in size; further: potency means the concentration at half of the fitted maximal effect; conditions: P. falciparum in erythrocytes, SYBR Green DNA, 72 h; series mostly up to 12.8 µM
How it was run: as §1

[14] = Cell Viability - BJ (AID 421; calls by dose curve;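 further: potency means the concentration at half of the fitted maximal effect; cells exposed to compound for 40 hours at 37 °C before readout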); conditions: BJ fibroblast viability, qHTS
How it was run: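 Quantitative HTS: ATP depletion in BJ cells after 40 hr compound exposure in complete culture medium, detected with CellTiter-Glo; AC50 from standard Hill fits.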

[15] = Cell Viability - Jurkat (AID 426;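 active means dose-dependent loss of cell ATP signal giving a full or clear fitted curve, ranked by lower potency value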; further: potency means the concentration at half of the fitted maximal effect); conditions: qHTS
How it was run: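 Seed 5000 Jurkat E6-1 cells/well; add compound; incubate 40 hr at 37 °C; add CellTiter-Glo; wait 20 min at room temperature; read luminescence. Fit concentration-response with Hill equation for AC50.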

[16] = Cell Viability - Hek293 (AID 427;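 active means compounds whose dose-response curve shows a full or clear partial loss of cell viability, called from curve shape rather than a numeric limit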;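 further: potency means the concentration at half of the fitted maximal effect; cells exposed to compound for 40 hours at 37 °C before reading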); conditions: qHTS
How it was run: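 AC50 values derive from Hill-modelled concentration-response of ATP-based luminescence, normalized between DMSO-only and 100 uM tamoxifen controls. Cells were exposed in complete culture medium for 40 hr at 37 °C before detection.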

[17] = Cell Viability - HepG2 (AID 433; calls by dose curve;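 further: potency means the concentration at half of the fitted maximal effect; potency for ATP loss meaning cytotoxicity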); conditions: qHTS
How it was run: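 HepG2 cells, 1500 per well, treated 40 hr at 37 °C in complete medium; viability from intracellular ATP by CellTiter-Glo luminescence. Normalized to DMSO and 100 uM tamoxifen; AC50 from Hill fit of qHTS concentration-response.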

[18] = Cell Viability - MRC5 (AID 434; calls by dose curve;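 further: potency means the concentration at half of the fitted maximal effect; potency reflects cytotoxicity seen as loss of intracellular ATP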); conditions: MRC5 lung fibroblast viability, qHTS
How it was run: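 MRC5 normal human lung fibroblasts, 1500 cells/well, exposed to compound for 40 hr at 37 C. Cellular ATP was read by CellTiter-Glo luminescence; data normalized to DMSO and 100 uM tamoxifen, with AC50 from Hill fits.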

[19] = Cell Viability - SK-N-SH (AID 435; calls by dose curve;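 further: potency means the concentration at half of the fitted maximal effect; compound exposure lasted 40 h at 37 °C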); conditions: SK-N-SH neuroblastoma cell viability qHTS
How it was run: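 SK-N-SH neuroblastoma cells (1500/well) treated 40 h at 37 °C in complete medium; viability read as cellular ATP by CellTiter-Glo luminescence. Normalized to DMSO and 100 uM tamoxifen; AC50 from Hill fits of qHTS concentration-response.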

[20] = qHTS Assay for Identification of Small Molecule Inducers of Hypoxia Response (AID 2120; active means well fitted curve in the direction sought with a large enough effect in the signal ratio, with a control signal flat, not every such curve was filed as active; the % refers to the signal ratio)
How it was run: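 Induction of beta-lactamase reporter activity was measured in CellSensor HRE-bla ME-180 cells after 17 h compound treatment at 37 degrees C, using CCF4 substrate and the 460nm/530nm emission ratio to derive AC50 values.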

Measured: Potency

Cc1cc(/C=C\c2ccc3cc(N(C)C)ccc3[n+]2C)c(C)n1-c1ccccc1
active: [1] 15.5 µM | [2] 29 µM | [3] 0.398 µM | [4] 3.22 µM | [5] 2.87 µM | [6] 3.22 µM | [7] 0.708 µM

CNC(=O)[C@H]1O[C@@H](n2cnc3c(N)ncnc32)[C@H](O)[C@H]1O
inactive: [8] | [9]

CC(C)=CCC/C(C)=C/CC/C(C)=C/CC/C(C)=C/CC/C(C)=C/CC/C(C)=C/CC/C(C)=C/CC/C(C)=C/CC/C(C)=C/CO
inactive: [10]

COc1ccc(-c2cc(=O)c3c(OC)c(OC)c(OC)c(OC)c3o2)cc1OC
inactive: [10]

CN(C)CCCO[C@H]1C([C@H](O)CO)O[C@@H]2OC(C)(C)O[C@@H]21 (stereo partly specified)
inactive: [8] | [9]

O=C(Cc1cccs1)NC1C(=O)N2C(C(=O)[O-])=C(C[n+]3ccccc3)CSC12 (stereo unspecified)
inactive: [11] | [12] | [3] | [4] | [13] | [5] | [6] | [7]

C=C(C)[C@H]1CC=C(C)C(=O)C1
inactive: [14] > 92 µM | [15] > 92 µM | [16] > 92 µM | [17] > 92 µM | [18] > 92 µM | [19] > 92 µM | [20]

CC(C)N1CCN(c2ccc(OC[C@@H]3CO[C@@](Cn4cncn4)(c4ccc(Cl)cc4Cl)O3)cc2)CC1
inactive: [1] | [12] | [13]
